# Reference: PubChem BioAssay
# The source made the active and inactive calls. Unless noted, how the calls were made is not given here.
# Columns and labels:
# [1] = test system: XIP peptide (Xip251-270) binding; experiment: XIP fragment 251-270 binding compounds – biochemical, small-molecule microarray, fluorescence 635/667 nm, 0.1 µg/mL protein, primary screen (AID 1182); details: fluorescent protein binding, 635 nm, higher = more signal, called active from +8 up or from −8 down
# XIP peptide (Xip251-270) = experiment: compounds binding XIP fragment 251-270 – biochemical, small-molecule microarray, fluorescence 635/667 nm, 0.5 µg/mL protein, primary screen (AID 1183); details: fluorescence 635 nm, higher = more signal
# [2] = blood-stage malaria parasite viability loss – strain 3D7, DAPI fluorescence, 100 nL, primary screen (AID 1184);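 further: parasites grown inside human red blood cells in medium with human serum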; details: P. falciparum 3D7 growth, 3 d, higher = more signal
# [3] = target: Homeobox protein Hox-A13 (Mus musculus) (UniProt Q62424); experiment: disruptors of Hoxa13 oligonucleotide interaction – biochemical, fluorescence polarization, labeled oligonucleotide, primary screen (AID 1185); details: Hoxa13:DNA binding, 15 min, higher = more signal, called active from +8 up or from −8 down
# [4] = blockers of DNA damage checkpoint Chk1 activation – imaging, HeLa, hydroxyurea, phospho-Chk1 antibody, percent positive cells, primary screen (AID 1186); details: hydroxyurea-induced phospho-Chk1 immunofluorescence imaging, higher = more signal
# [5] = blockers of DNA damage checkpoint Chk1 activation – imaging, HeLa, hydroxyurea, phospho-Chk1 nuclear intensity, primary screen (AID 1187); details: hydroxyurea-induced phospho-Chk1 immunofluorescence imaging, higher = more signal
# Homeobox protein Hox-A13 (Mus musculus), sequence (Q62424 whole entry, looked up): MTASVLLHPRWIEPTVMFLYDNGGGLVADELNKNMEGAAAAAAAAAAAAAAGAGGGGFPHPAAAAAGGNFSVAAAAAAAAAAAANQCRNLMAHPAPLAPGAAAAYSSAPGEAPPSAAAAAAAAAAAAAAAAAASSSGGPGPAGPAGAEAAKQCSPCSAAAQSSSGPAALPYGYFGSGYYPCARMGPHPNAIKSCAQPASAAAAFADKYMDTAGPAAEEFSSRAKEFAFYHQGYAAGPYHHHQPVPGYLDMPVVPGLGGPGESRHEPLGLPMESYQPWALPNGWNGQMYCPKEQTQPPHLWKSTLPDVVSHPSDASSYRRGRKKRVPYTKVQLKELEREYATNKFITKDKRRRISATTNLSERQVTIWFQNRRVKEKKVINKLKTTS
SMILES,composite z-score [1],composite z-score (XIP peptide (Xip251-270)),z-score [2],z-score [3],z-score [4],z-score [5]
[N-]=[N+]=NC[C@H](Cc1ccccc1)NC(=O)c1ccccc1,-0.359 (inactive),0.108,-0.855,-0.271 (inactive),0.0506 (inactive),0.216 (inactive)
O=C1C2C=CC(C(O)c3cc(C(F)(F)F)cc(C(F)(F)F)c3)N(Nc3ccccc3F)C2C(=O)N1c1ccccc1 (stereo not given),1.22 (inactive),0.481,0.915,-2.39 (inactive),0.563 (inactive),0.544 (inactive)
O=C1O[C@H](c2ccccc2)[C@H](c2ccccc2)N2[C@H]1[C@@H](C(=O)N1CCCCCCC1)[C@]1(C(=O)Nc3ccc(C#CC4(O)CCCCCC4)cc31)[C@H]2c1ccccc1OCCO,5.88 (inactive),0.943,-1.88,4.4 (inactive),-0.0468 (inactive),0.285 (inactive)
C=CCC(OC(C)=O)[C@@H]1[C@@H](N(Cc2ccc(-c3ccccc3)cc2)C(=O)c2ccc(C)cc2)c2cc(OCCCO)ccc2N1C(=O)Cc1ccc2ccccc2c1 (stereo not given in full),0.254 (inactive),0.0529,-0.481,-1.28 (inactive),-0.816 (inactive),-0.488 (inactive)
COc1cc(NN2C(C(O)c3cc(OC)c(OC)c(OC)c3)C=CC3C(=O)N(c4ccccc4)C(=O)C32)cc(OC)c1OC (stereo not given),0.692 (inactive),0.552,-0.732,-4.86 (inactive),1.06 (inactive),0.889 (inactive)
O=c1cccc(-c2ccco2)o1,-0.103 (inactive),0.337,2.05,-1.92 (inactive),0.0593 (inactive),-0.106 (inactive)
Cc1ccc(F)cc1S(=O)(=O)N[C@@H]1CCN(Cc2cccc3[nH]ccc23)C1,-0.605 (inactive),0.578,-0.797,-3.62 (inactive),-0.561 (inactive),-0.948 (inactive)
COc1ccc(CCNC(=O)[C@@]2(Cc3ccccc3I)c3ccccc3C(=O)N(Cc3ccccc3Cl)[C@H]2c2ccc(CO)cc2)cc1,0.71 (inactive),0.765,-1.23,-3.36 (inactive),0.207 (inactive),-0.304 (inactive)
CC(C)CCC[C@@H](C)[C@H]1CC[C@@]2(C)C3=C(CC[C@]12C)[C@@]1(C)CC[C@H](OC(=O)c2ccccc2)C(C)(C)C1CC3 (stereo not given in full),0.276 (inactive),0.0627,-0.544,-1 (inactive),-0.531 (inactive),-0.299 (inactive)
O=C1O[C@H](c2ccccc2)[C@H](c2ccccc2)N2[C@H]1[C@@H](C(=O)Nc1nc3ccccc3s1)[C@]1(C(=O)Nc3ccc(C#CC4=CCCCC4)cc31)[C@H]2c1ccc(O)cc1,0.847 (inactive),0.541,-0.987,3.34 (inactive),-0.433 (inactive),-0.749 (inactive)
CCCCCN1CC=CC23O[C@@H]4C=CCOC(=O)[C@@H]4[C@H]2C(=O)N(CCO)[C@@H]3C1=O (stereo not given in full),0.647 (inactive),-0.311,1.34,-3.88 (inactive),-0.542 (inactive),-0.562 (inactive)
CCOC(=O)C1=CCC(c2ccco2)N(S(=O)(=O)c2ccc(C)cc2)C1 (stereo not given),0.397 (inactive),0.704,-0.0601,-4.57 (inactive),-0.641 (inactive),-0.942 (inactive)
C[C@]1(C(=O)O)c2ccccc2C(=O)N(Cc2ccc(OC(F)(F)F)cc2)[C@H]1c1ccc(CO)cc1,-0.336 (inactive),-1.05,0.465,-4.09 (inactive),-0.159 (inactive),-0.344 (inactive)
COCCCNC(=O)[C@@H]1c2ccccc2C(=O)N(C2Cc3ccccc3C2)[C@H]1c1ccc(CO)cc1,-0.295 (inactive),0.583,-0.804,-2.44 (inactive),-0.533 (inactive),-0.726 (inactive)
COc1cccc(/C=C(\C#N)C(=O)Nc2c(C)n(C)n(-c3ccccc3)c2=O)c1,0.0887 (inactive),0.438,0.393,-0.75 (inactive),-0.252 (inactive),-0.13 (inactive)
C=C(/C(=C/C[C@@H](OC(C)=O)c1ccc(OCCO)cc1)c1cc(C(=O)OC)ccc1OC)C(C)C,0.96 (inactive),0.819,-3,-4.3 (inactive),0.38 (inactive),0.578 (inactive)
O=C1C[C@@](C(=O)NCc2ccccc2)(c2ccc([N+](=O)[O-])cc2)[C@@H](c2ccc(CO)cc2I)N1CC12CC3CC(CC(C3)C1)C2,0.239 (inactive),0.692,-1.48,-2.19 (inactive),-0.114 (inactive),-0.147 (inactive)
C=CCC(OC(C)=O)[C@@H]1[C@@H](N(Cc2cccc3ccccc23)C(=O)c2ccc(-c3ccccc3)cc2)c2cc(OCCCO)ccc2N1C(=O)c1ccc(-c2ccccc2)cc1 (stereo not given in full),-0.303 (inactive),-0.811,0.579,-1.17 (inactive),0.492 (inactive),0.0424 (inactive)

SMILES,composite z-score [1],composite z-score (XIP peptide (Xip251-270)),z-score [2],z-score [3],z-score [4],z-score [5]
CC(C)C(=C=CC[C@H](O)c1cccc(OCCO)c1)CCO,0.675 (inactive),0.0075,0.585,-1.92 (inactive),0.0348 (inactive),0.549 (inactive)
COCCOC(=O)N1C(=O)[C@@]2(c3cc(C#CCC(C(=O)OC)C(=O)OC)ccc31)[C@H](c1ccc(O)cc1)N1[C@H](c3ccccc3)[C@H](c3ccccc3)OC(=O)[C@H]1[C@@H]2C(=O)NC[C@H](O)c1ccccc1,0.398 (inactive),0.465,-0.474,-2.44 (inactive),0.101 (inactive),0.524 (inactive)
CCOC(=O)C1=CC[C@@H](c2ccccc2)N(S(=O)(=O)c2ccc(C)cc2)[C@H]1c1cccc(OC)c1,-0.285 (inactive),0.291,-2.14,0.892 (inactive),0.238 (inactive),-0.67 (inactive)
COc1cc2c(cc1OC)CN(C(=O)[C@@H]1[C@H]3C(=O)O[C@H](c4ccccc4)[C@H](c4ccccc4)N3[C@H](c3ccc(O)cc3)[C@@]13C(=O)Nc1ccc(C#CCCO)cc13)CC2,1.33 (inactive),0.723,-1.16,-2.6 (inactive),0.189 (inactive),0.28 (inactive)
COc1cc(NN2C(C(O)c3ccccc3)C=CC3C(=O)N(C)C(=O)C32)cc(OC)c1OC (stereo not given),0.561 (inactive),0.346,-0.312,-3.23 (inactive),-0.36 (inactive),-0.516 (inactive)
C=CCNC(=O)[C@H]1[C@@H]2C(=O)O[C@@H](c3ccccc3)[C@@H](c3ccccc3)N2[C@@H](c2ccc(OCCO)cc2)[C@]12C(=O)Nc1ccc(C#CCNC(N)=O)cc12,0.952 (inactive),0.512,-1.13,-3.66 (inactive),0.0622 (inactive),0.183 (inactive)
C=C(/C(=C/C[C@H](OC(=O)c1ccncc1)c1cccc(OCCO)c1)c1cnc2ccccc2c1)C(C)C,0.0082 (inactive),0.67,-1.42,-5.01 (inactive),0.654 (inactive),0.212 (inactive)
COc1ccc([Si](C)(C)[C@@H]2[C@@H](CCn3cc([C@H](O)c4ccccc4)nn3)O[C@]3(C(=O)N(Cc4cccc(N5C(=O)c6cccc7cccc5c67)c4)c4ccccc43)[C@H]2C)cc1,0.368 (inactive),0.45,-2.38,-1.19 (inactive),-0.779 (inactive),-1.33 (inactive)
CN1C(=O)C2C=CC(C(O)c3cc(C(F)(F)F)cc(C(F)(F)F)c3)N(Nc3ccccc3)C2C1=O (stereo not given),1.9 (inactive),0.128,1.08,-3.84 (inactive),-0.0145 (inactive),0.0934 (inactive)
O=C1OCCC/C=C\[C@H]2OC34C=CCN(c5ccc6ccccc6c5)C(=O)[C@H]3N(CCCO)C(=O)[C@@H]4C12 (stereo not given in full),0.0317 (inactive),0.481,0.267,-5.72 (inactive),1.41 (inactive),0.656 (inactive)
[N-]=[N+]=Nc1ccccc1C[C@]1(C(=O)O)N=C(c2ccc(OCCCO)cc2)O[C@H]1c1ccccc1,0.471 (inactive),0.641,0.283,-5.34 (inactive),0.496 (inactive),0.558 (inactive)
CCOC(=O)C1=CC[C@@H](c2ccccc2)N(S(=O)(=O)c2ccc(C)cc2)[C@H]1C=Cc1ccccc1,0.0537 (inactive),0.749,-2.01,1.66 (inactive),-0.511 (inactive),-0.645 (inactive)
CN(C)C(=O)[C@@]1(CCC(=O)OC(C)(C)C)N=C(c2ccc(OCCCO)cc2)O[C@H]1c1ccccc1CN=[N+]=[N-],1.14 (inactive),0.316,-2.32,-5.91 (inactive),0.234 (inactive),0.422 (inactive)
NC(=O)[C@H]1[C@@H]2C(=O)O[C@@H](c3ccccc3)[C@@H](c3ccccc3)N2[C@@H](c2ccc(O)cc2)[C@]12C(=O)Nc1ccc(C#CC3=CCCCC3)cc12,0.875 (inactive),-0.0283,-0.88,-1.08 (inactive),-0.165 (inactive),-0.348 (inactive)
CCOC(=O)C1=C[C@@H](C(C)(C)C)N(S(=O)(=O)c2ccc(C)cc2)[C@H]1c1ccc(C)cc1,0.177 (inactive),0.325,-2.07,-0.0064 (inactive),0.0978 (inactive),-0.184 (inactive)
CC(C)OC(=O)CC(=O)CC(O)c1ccc([N+](=O)[O-])cc1 (stereo not given),0.319 (inactive),0.469,0.697,-1.67 (inactive),-0.0884 (inactive),-0.438 (inactive)
COc1ccc([Si](C)(C)[C@@H]2[C@@H](CC(=O)N3Cc4ccccc4C[C@H]3CO)O[C@]3(C(=O)N(Cc4ccc(N5CCC5=O)cc4)c4ccccc43)[C@H]2C)cc1,1.08 (inactive),0.682,-2.64,-0.855 (inactive),-0.169 (inactive),0.14 (inactive)
